In PubChem BioAssay AID1347421 (Sanford-Burnham Center for Chemical Genomics, 2020):
The full ranking holds about 1,500 compounds; the median of “activity” is about 2, and the lowest 2% start at about -18. Many of the other results were omitted from the sample, so the lowest values are more common in it than they were. The source made the active and inactive calls.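 How the source made its calls: active means inhibition of at least 40% at 10 µM; inconclusive means no clear call, values can overlap the other calls; inactive means the rest.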

target: Sulfhydryl oxidase 1 (Homo sapiens) (UniProt O00391); assay: QSOX1 enzyme inhibitors, confirmation, biochemical, ROS-Glo luminescence, single concentration (AID 1347421); details: recombinant hQSOX1, RNase A substrate, ROS-Glo H2O2 luminescence; at 10 µM;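 further: 0% = DMSO wells with enzyme and 100% = wells lacking QSOX1 enzyme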
Sequence (O00391 whole entry, looked up): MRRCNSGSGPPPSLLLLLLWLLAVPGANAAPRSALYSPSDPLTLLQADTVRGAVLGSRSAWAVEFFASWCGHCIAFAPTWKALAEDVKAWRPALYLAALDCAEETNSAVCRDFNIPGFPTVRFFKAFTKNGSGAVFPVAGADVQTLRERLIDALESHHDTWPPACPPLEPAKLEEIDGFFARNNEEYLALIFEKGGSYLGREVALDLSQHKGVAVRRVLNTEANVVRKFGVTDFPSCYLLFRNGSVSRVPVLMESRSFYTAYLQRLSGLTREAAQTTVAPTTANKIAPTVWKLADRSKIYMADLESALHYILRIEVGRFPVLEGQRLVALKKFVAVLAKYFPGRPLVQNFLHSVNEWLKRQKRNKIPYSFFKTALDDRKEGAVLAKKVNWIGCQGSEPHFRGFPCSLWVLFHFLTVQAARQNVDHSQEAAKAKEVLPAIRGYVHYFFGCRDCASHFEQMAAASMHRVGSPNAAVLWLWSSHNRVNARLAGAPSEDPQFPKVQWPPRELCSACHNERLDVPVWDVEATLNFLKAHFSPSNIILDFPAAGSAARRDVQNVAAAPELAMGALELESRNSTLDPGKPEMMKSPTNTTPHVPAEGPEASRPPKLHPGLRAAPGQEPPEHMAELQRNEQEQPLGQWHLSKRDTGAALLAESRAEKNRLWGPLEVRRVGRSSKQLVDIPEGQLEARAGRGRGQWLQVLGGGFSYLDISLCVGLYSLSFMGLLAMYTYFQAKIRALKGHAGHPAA

| SMILES | activity |
| --- | --- |
| COc1cc(CN2CC[C@@H](N3CCCCCC3)[C@H](O)C2)ccc1F | 0.7% |
| CC(C)Oc1cccc(NC(=O)Nc2ccccc2)c1 | 6.3% |
| C=CCn1nnnc1NCc1ccc(F)cc1 | 7.4% |
| O=C(Cn1nnc(-c2cccs2)n1)NCCC1=CCCCC1 | -7.9% (inactive) |
| O=C(c1ccc(-c2ccccc2)cc1)C1CCCN(C(=O)CN2C(=O)CSC2=O)C1 (stereo not given) | 5.7% |
| O=C1N(CC2CC2)CCCC12CCN(Cc1cccc(-n3cccn3)c1)C2 (stereo not given) | -0.7% (inactive) |
| CS(=O)(=O)c1ncc(CO)n1Cc1ccccc1 | -4.5% (inactive) |
| COCC(=O)Nc1ccc(S(=O)(=O)N2CCCC(C)C2)cc1 (stereo not given) | 7.5% |
| CCC1=[C+]c2c(nc(C)nc2N2CCOCC2)S1 | -20.3% (inactive) |
| CCOC(=O)C1(CCCc2ccccc2)CCN(C(=O)CCn2cnnn2)CC1 | 0.6% |
| Cc1cccc(N2CCN(CC(=O)Nc3ccc(S(N)(=O)=O)cc3)CC2)c1C | -11.2% (inactive) |
| COc1ccc(C(=O)C2CCCN(Cc3ccc4cc(F)ccc4n3)C2)cc1OC (stereo not given) | 1.1% |
| COc1ccc(OC2CCN(C(=O)C3CC3)CC2)c(C(=O)NCCCN2CCOCC2)c1 | 2% |
| CCOC(=O)C1CCN(C(=O)CCc2ccc(OC)cc2)CC1 | -2% (inactive) |
| C=C(C)CN(CC)C(=O)c1cc(COc2ccc(-n3cncn3)cc2)on1 | 9.4% |
| Cc1noc(C)c1CC(=O)N1CCCC(CCC(=O)N(C)CCc2ccccn2)C1 (stereo not given) | 5.3% |
| CN(C)C(=O)Nc1ccc2c(c1)CCC2 | -6.3% (inactive) |
| Cc1cc(C)c(C(=O)N2CCCC(CCC(=O)N(C)CCc3ccccn3)C2)c(=O)[nH]1 (stereo not given) | 7.3% |
| Cc1occc1-c1nnc2sc(CCc3ccccc3)nn12 | -18.1% (inactive) |
| COc1ccccc1CCN1CCC(CN(C)C(=O)c2cscn2)CC1 | -1.8% (inactive) |
| O=C(CN1C(=O)CCNC1=O)N1CCC(OCc2ccccc2)CC1 | 2.9% |
| CCSCCn1ncc(N2CCNCC2)cc1=O | 1.4% |
| COc1ccc(C(C)(C)NC(=O)C2CCC(=O)N(Cc3ccccc3F)C2)cc1OC (stereo not given) | -0.6% (inactive) |
| CC(C)Cn1c(CN(C)Cc2ccco2)cnc1S(=O)(=O)CC1CCCO1 (stereo not given) | 4.1% |
| O=C(Cn1ccnc1)N(CC1CCN(C2Cc3ccccc3C2)CC1)CC1CCCO1 (stereo not given) | 7.8% |
| CN(CCc1ccccn1)[C@@H]1CCN(Cc2ccc(C#CCO)s2)C[C@H]1O | 4.2% |
| Cc1ccc(S(=O)(=O)NC2CCCCC2)cc1C(N)=O | -20.3% (inactive) |

| SMILES | activity |
| --- | --- |
| COc1ccc(CNCCc2scnc2C)cc1OCC(O)CN(C)C(C)C (stereo not given) | 7.8% |
| CN(Cc1cccs1)C(=O)c1ccc(OC2CCN(S(C)(=O)=O)CC2)c(Cl)c1 | 12.2% |
| CSCc1ccc(C(=O)N2CCC3(CCCN(CC(C)(C)C)C3)C2)o1 (stereo not given) | -0.7% (inactive) |
| Cc1cc(Br)c(S(=O)(=O)NCc2ccncc2)cc1C | 3.4% |
| O=C(Nc1cccc(-n2cnnn2)c1)C1CCCN1CCCC(F)(F)F (stereo not given) | -2.9% (inactive) |
| CCN(CC)C(=O)C1CCCN(Cc2nc(-c3ccc(Cl)cc3)oc2C)C1 (stereo not given) | 4.3% |
| CC(=O)Nc1ccc(S(=O)(=O)N2CCN(C(=O)N3CCCCCC3)CC2)cc1 | -1.3% (inactive) |
| C=CCC(=O)N(CCOC)CC1CCCN(C2Cc3ccccc3C2)C1 (stereo not given) | 6.2% |
| O=C(NCCc1ccc(Cl)cc1)c1cccc(-n2cnnc2)c1 | -1% (inactive) |
| CC(C)(C)C1(c2ccccc2)NC(=O)N(CC(=O)N2CCCCC2)C1=O (stereo not given) | -23.9% (inactive) |
| COc1ccc(NC(=O)NC2CC(=O)N(CC(C)(C)C)C2)c(OC)c1 (stereo not given) | -1.6% (inactive) |
| c1ccc(-c2nn3c(-c4ccco4)nnc3s2)nc1 | -4.2% (inactive) |
| O=C(O)c1ccc(S(=O)(=O)N2CCSCC2)cc1 | -3% (inactive) |
| O=C(CC1C(=O)NCCN1Cc1cccnc1)NCCCn1ccc2ccccc21 (stereo not given) | 3.3% |
| Cn1ccnc1C1CCCCN1Cc1c(C(=O)N2CCCCCCC2)nc2sccn12 (stereo not given) | 10.8% |
| COc1ccc(F)cc1S(=O)(=O)NC(C)C | -2% (inactive) |
| Cc1cc(C)c(S(=O)(=O)Nc2ncn[nH]2)c(C)c1 | -18.4% (inactive) |
| COc1ccc(CNCCCN2CCOCC2)cc1OCC(O)CN1CCCC1 (stereo not given) | 4.6% |
| O=C(NCC(O)CO)c1ccc(OC2CCN(CCc3ccccc3)CC2)cc1 (stereo not given) | -0.6% (inactive) |
| O=C(O)c1cn(CCOc2ccccc2)c2ccccc12 | -13.2% (inactive) |
| CCn1c(SCC(=O)N2CCCCCC2)nc2ccccc21 | -11.6% (inactive) |
| Cc1ccccc1CC(=O)NCC(C)C | -16% (inactive) |
| Fc1ccc(C2(c3noc(-c4cn[nH]c4)n3)CCOC2)cc1 (stereo not given) | 2.1% |
| CCOC(=O)c1nc(-c2ccc(F)cc2)no1 | -21.6% (inactive) |
| COc1ccc(C(N)=O)cc1S(=O)(=O)NC(C)C | -19.1% (inactive) |
| NC(=O)COc1ccc(S(=O)(=O)N2CCOCC2)cc1 | -13.3% (inactive) |
| CSc1ncc(Cl)c(C(=O)Nc2ccc(Br)cc2)n1 | -12.9% (inactive) |

| SMILES | activity |
| --- | --- |
| COc1ccc(S(=O)(=O)N2CCCC(C(=O)NC3CC3)C2)cc1OC (stereo not given) | -18.9% (inactive) |
| CCN(CC1CCCO1)C(=O)C1CCN(C2CCN(Cc3ccccc3C)CC2)CC1 (stereo not given) | 9.1% |
| CCN(CC)C(=O)NCc1ccc2c(c1)OCO2 | -18.4% (inactive) |
| CCN1CCN(CC(O)COc2cccc(CNCCCSC)c2)CC1 (stereo not given) | 9.1% |
| COCCN1C(=O)C(=O)/C(=C(\O)c2ccc(OC)cc2C)C1c1cccnc1 (stereo not given) | -3% (inactive) |
| COc1cccc(CN2CCCC(NCc3ccc4nonc4c3)C2)c1 (stereo not given) | -3.2% (inactive) |
| O=C1CCC(C(=O)N2CCC(Oc3cccc(F)c3)CC2)CN1CCc1ccccn1 (stereo not given) | 0.7% |
| CN(C)S(=O)(=O)c1cccc(S(C)(=O)=O)c1 | 8.2% |
| COc1ccc(N2CCN(C(=O)c3ccc(-n4cnnc4)cc3Cl)CC2)cc1 | -13.7% (inactive) |
| Cn1nc(C(=O)N2CCc3ccccc32)c2ccccc2c1=O | -5.3% (inactive) |
| O=C(Nc1cccc(-n2cccn2)c1)C1CCCN1Cc1cnc[nH]1 (stereo not given) | -25.6% (inactive) |
| O=C(NC(=O)N1CCCC1)c1ccc(Cl)cc1 | -2.8% (inactive) |
| COc1cc(C)nc(NC(=O)Nc2cccc(Cl)c2)n1 | -2.3% (inactive) |
| COCCn1c(CN(C)Cc2cccnc2)cnc1S(=O)(=O)CC(C)(C)C | 7.7% |
| Cc1nc2sccn2c1C(=O)N1CCCC(N(C)Cc2ccccc2)C1 (stereo not given) | -0.3% (inactive) |
| O=C(C1CCCO1)N1CCc2[nH]nc(-c3ccc(C(F)(F)F)cc3)c2C1 (stereo not given) | -2.9% (inactive) |
| CN(CCOc1ccccc1)Cc1nc(-c2ccccn2)no1 | 3.2% |
| O=C1COc2ccc(S(=O)(=O)N3CCc4ccccc43)cc2N1 | 2.6% |
| NC(=O)C1CCCN(C(=O)Nc2ccc(F)cc2)C1 (stereo not given) | -0.4% (inactive) |
| c1ccc(Cc2nn3c(-c4cccs4)nnc3s2)cc1 | -5.3% (inactive) |
| COc1cccc(CNCc2ccc(F)cc2)c1 | -17.7% (inactive) |
| COc1ccccc1Oc1ncccc1CNCC1CCOC1 (stereo not given) | 2.6% |
| COc1cccc(C(=O)C2CCCN(Cc3ccc4cccc(F)c4n3)C2)c1 (stereo not given) | -23.5% (inactive) |
| CCCCNC(=O)N1CCN(Cc2ccccc2Cl)CC1 | -7% (inactive) |
| CC(=O)c1cccc(OCc2cc(C(=O)N(CC3CC3)CC3CCCO3)no2)c1 (stereo not given) | 0.5% |
| O=C(CN1CCCCCC1)Nc1ccc(Cl)cc1 | -10% (inactive) |
| O=C1CCCN1CCCNCc1cccc(OCC(O)CN2CCCCCC2)c1 (stereo not given) | 5.6% |

| SMILES | activity |
| --- | --- |
| Fc1ccccc1-c1noc2c1CN(Cc1ccc3c(c1)OCCO3)CC2 | -4.5% (inactive) |
| Cc1cc(N2CCN(C(=O)c3cn(Cc4ccccc4F)nn3)CC2)cc(C)n1 | 2.1% |
| CCn1c(C2CCCO2)nc2ccccc21 (stereo not given) | -18.1% (inactive) |
| Cc1nc(-c2ccc(CN3CCC(CCn4cccn4)CC3)cc2)[nH]c(=O)c1F | 7.1% |
| O=C(CC1C(=O)NCCN1Cc1ccccn1)NC1C2CC3CC(C2)CC1C3 (stereo not given) | -4.8% (inactive) |
| O=C1CCC(C(=O)N2CCC3(C=Cc4ccccc43)CC2)CN1CCc1ccccn1 (stereo not given) | 3.8% |
| COCCN1CCC(CN(Cc2ccncc2)Cc2csc(C(C)=O)c2)CC1 | -7.9% (inactive) |
| CSc1ncc(CN2CCCC(C(=O)c3cccc(OC(C)C)c3)C2)cn1 (stereo not given) | 8.6% |
| CCN(CC)C(=O)NCc1ccccn1 | -15.1% (inactive) |
| OCC1CCN(C2CCCN(Cc3cccc(OC4CCCC4)c3)C2)CC1 (stereo not given) | 7% |
| CCC1=[C+]c2c(NCc3cccnc3)nc(C)nc2S1 | -5.8% (inactive) |
| CN(CCc1ccccn1)C(=O)CCC1CCCN(C(=O)Cc2cccnc2)C1 (stereo not given) | 4.4% |
| COC(=O)c1ccc(-c2noc(CN(C)CC3Cc4ccccc4O3)n2)cc1 (stereo not given) | 5.4% |
| COc1ccc(C2CC(=O)c3cnc(NC4CC4)nc3C2)cc1 (stereo not given) | 3.9% |
| CC(=O)Oc1ccc(/C=C/c2ccc3ccccc3n2)cc1Cl | 55.2% (active) |
| O=C(NCCCOc1cccnc1)C1CCC(=O)N(CCCc2ccccc2)C1 (stereo not given) | 12.4% |
| CCOC(=O)c1cccc(CSc2n[nH]c(N)n2)c1 | -1.9% (inactive) |
| COc1cccc(CN2CCCC3(CCN(Cc4ccccn4)C3)C2)c1OC (stereo not given) | 7.4% |
| COc1ccc(CNCCn2cccn2)c(OCC(O)CN2CCCC2)c1 (stereo not given) | 1.2% |
| COc1ccc(OC)c(-c2nc(CN3CCN(C(=O)c4ccco4)CC3)c(C)o2)c1 | -4% (inactive) |
| O=C(c1ccc(-c2ccccc2)c(F)c1)C1CCCN(C(=O)CCc2cnccn2)C1 (stereo not given) | 9.5% |
| O=C(CCN1CCCO1)N1CCCC(N2CCN(c3cccc(C(F)(F)F)c3)CC2)C1 (stereo not given) | -0.1% (inactive) |
| CCN(CC)CC(=O)N1CCOC(Cc2ccccc2Cl)C1 (stereo not given) | 2.5% |
| Cc1cccc(S(=O)(=O)NCC2CCN(c3cnn(C)c(=O)c3)C2)c1 (stereo not given) | 5.8% |
